Records with an inconclusive call do not appear. A number with no mark means an inactive call. Activity calls are given as the source filed them. Calls come from the whole dose curve.
Target: Nucleoprotein (Lymphocytic choriomeningitis virus (strain Armstrong)) (UniProt P09992)
Assay: qHTS for Inhibitors of the Functional Ribonucleoprotein Complex (vRNP) of Lymphocytic Choriomeningitis Arenaviruses (LCMV): LCMV Primary Screen - GLuc reporter signal (AID 1347086); note: nearly all actives have a fitted effect of over 70% in size
Conditions: LCMV minigenome vRNP cell assay, Gaussia luciferase reporter; series mostly up to 57.5 µM; activity change, negative = inhibition: at the top concentration
% is set by controls: 0 for no effect and ±100 for the full control effect.

Chain of Nucleoprotein (Lymphocytic choriomeningitis virus (strain Armstrong)) (P09992 whole entry, looked up): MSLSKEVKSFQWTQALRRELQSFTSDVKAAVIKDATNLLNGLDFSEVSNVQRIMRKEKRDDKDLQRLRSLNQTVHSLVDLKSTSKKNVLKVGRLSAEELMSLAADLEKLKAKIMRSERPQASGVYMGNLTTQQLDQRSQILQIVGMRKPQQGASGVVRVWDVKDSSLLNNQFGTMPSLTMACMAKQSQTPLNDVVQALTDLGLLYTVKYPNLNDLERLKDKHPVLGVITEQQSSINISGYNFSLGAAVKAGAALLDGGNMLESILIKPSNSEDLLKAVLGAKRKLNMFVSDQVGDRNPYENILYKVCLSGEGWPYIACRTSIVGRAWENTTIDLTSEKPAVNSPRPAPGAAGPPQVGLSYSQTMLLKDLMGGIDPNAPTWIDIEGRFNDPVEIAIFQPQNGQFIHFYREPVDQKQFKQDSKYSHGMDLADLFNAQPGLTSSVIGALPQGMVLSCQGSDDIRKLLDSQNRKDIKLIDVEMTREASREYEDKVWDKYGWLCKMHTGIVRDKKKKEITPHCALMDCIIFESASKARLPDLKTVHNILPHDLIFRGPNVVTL

Row | SMILES | activity change, negative = inhibition [%] | Potency
1 | COC(=O)c1c(C)[nH]c(C)c1C(=O)c1ccccc1Cc1ccccc1 | -4.45 | 
2 | CCCCCC(O)CCCC(=O)O (stereo unspecified) | 24 | 
3 | N=C(N)c1ccccc1 | 29.9 | 
4 | CCCCC/C=C\CC(O)/C=C/c1cccc(CC(O)CCCCO)n1 (stereo unspecified) | -5.8 | 
5 | OC[C@H]1O[C@@H](n2cnc3cncnc32)[C@H](O)[C@@H]1O |  | inactive
6 | N[C@@H](CCCC(=O)O)C(=O)O |  | inactive
7 | CSC(N)=NCCC[C@H](N)C(=O)O | 14.7 | 
8 | O=C(O)CC1CCCc2ccccc2C1O (stereo unspecified) | 7.49 | 
9 | Nc1ccc(CCNc2ncnc3c2ncn3C2OC(CO)C(O)C2O)cc1 (stereo unspecified) | 41.2 | 
10 | NC(N)=NC(N)=Nc1cccc(Cl)c1 | 24.7 | 
11 | CCCCS(=N)(=O)CC[C@H](N)C(=O)O (stereo partly specified) | 1.89 | 
12 | CCCN(CCc1ccccc1)C1CCc2c(O)cccc2C1 (stereo unspecified) | 0.558 | 
13 | CN1C2CCC1CC(OC(=O)C(O)c1ccccc1)C2 (stereo unspecified) | 5.96 | 
14 | CN1CCC[C@H]1c1cccnc1 | 3.03 | 
15 | NC(CCCP(=O)(O)O)C(=O)O (stereo unspecified) | 0.677 | 
16 | NC1(C(=O)O)CCc2cc(C(=O)O)ccc21 (stereo unspecified) | 19.2 | 
17 | C[C@@H](NCCc1ccc(O)cc1)[C@@H](O)c1ccc(O)cc1 | 5.79 | 
18 | CCCc1c(-c2ccc(O)cc2)nn(-c2ccc(O)cc2)c1-c1ccc(O)cc1 | 2.85 | 
19 | CC1CCN=C(N)S1 (stereo unspecified) | 10.2 | 
20 | CCCCCCCCCCCCCCSCC(=O)O | -4.8 | 
21 | OCC1O[C@H](O)C(Cl)C(O)C1O (stereo partly specified) | -2.94 | 

Reference: PubChem BioAssay (NCATS)
